PubChem BioAssay (EPA / NIEHS)
Results filed as inconclusive are left out. The source made the active and inactive calls. The calls were made as follows: active = hit-call score of the fitted dose curve at least 0.9, where 1 is the maximum; inconclusive = response in the unintended direction; inactive = score below 0.9.

Biological target: human Protein Tyrosine Phosphatase Non-receptor Type 6 (PTPN6), PTPN6 (gene 5777) (UniProt P29350)
Experiment: NVS_ENZ_hPTPN6: NovaScreen (NVS) Enzymatic Assay for human Protein Tyrosine Phosphatase Non-receptor Type 6 (PTPN6) (AID 2283210)
Protocol: NVS_ENZ_hPTPN6 is a biochemical, single-readout assay that uses extracted gene-proteins from SF9 in a cell-free assay. Measurements were taken 1.33 hours after chemical dosing in a 384-well plate.NVS_ENZ_hPTPN6 is one of one assay component(s) measured or calculated from the NVS_ENZ_hPTPN6 assay. It is designed to make measurements of enzyme activity, a form of enzyme reporter, as detected with fluorescence intensity signals by Fluorescence and electrophoretic mobility shift technology.Data from the assay component NVS_ENZ_hPTPN6 was analyzed into 1 assay endpoint. This assay endpoint, NVS_ENZ_hPTPN6, was analyzed in the positive analysis fitting direction relative to DMSO as the negative control and baseline of activity. Using a type of enzyme reporter, loss-of-signal activity can be used to understand changes in the enzymatic activity as they relate to the gene PTPN6. Furthermore, this assay endpoint can be referred to as a primary readout, because this assay has produced multiple assay endpoints where this one serves a enzymatic activity function. To generalize the intended target to other relatable targets, this assay endpoint is annotated to the phosphatase intended target family, where the subfamily is non-receptor tyrosine phosphatase.
Binding assays used specific radioligands (tritiated, iodinated) with non-radioactive competitive displacement ligands in agonist or antagonist protocols (as indicated) and various reference compounds and inhibitors to titrate specific binding to receptors and transporters. Most enzyme assays (CYPs, kinases, phosphatases, proteases, HDACs) used recombinant protein and specific substrates (fluorescence mostly, some colorimetric and radioactive) and inhibitors, followed by a biochemical separation of substrate and product. All assays for the biochemical HTS were initially run in duplicate at a single concentration (10 uM for CYP450 assays and 25 uM for all others). […] Each assay was run with positive and negative controls, and concurrent controls on every plate. The follow-up (secondary) screen tested active chemical-pairs in concentration series, as well as a few additional assays not tested in the primary screen, some selected negative inactives, and several cases re-run in the concentration series for confirmatory purposes.

Sequence of human Protein Tyrosine Phosphatase Non-receptor Type 6 (PTPN6), PTPN6 (gene 5777) (P29350 whole entry, looked up): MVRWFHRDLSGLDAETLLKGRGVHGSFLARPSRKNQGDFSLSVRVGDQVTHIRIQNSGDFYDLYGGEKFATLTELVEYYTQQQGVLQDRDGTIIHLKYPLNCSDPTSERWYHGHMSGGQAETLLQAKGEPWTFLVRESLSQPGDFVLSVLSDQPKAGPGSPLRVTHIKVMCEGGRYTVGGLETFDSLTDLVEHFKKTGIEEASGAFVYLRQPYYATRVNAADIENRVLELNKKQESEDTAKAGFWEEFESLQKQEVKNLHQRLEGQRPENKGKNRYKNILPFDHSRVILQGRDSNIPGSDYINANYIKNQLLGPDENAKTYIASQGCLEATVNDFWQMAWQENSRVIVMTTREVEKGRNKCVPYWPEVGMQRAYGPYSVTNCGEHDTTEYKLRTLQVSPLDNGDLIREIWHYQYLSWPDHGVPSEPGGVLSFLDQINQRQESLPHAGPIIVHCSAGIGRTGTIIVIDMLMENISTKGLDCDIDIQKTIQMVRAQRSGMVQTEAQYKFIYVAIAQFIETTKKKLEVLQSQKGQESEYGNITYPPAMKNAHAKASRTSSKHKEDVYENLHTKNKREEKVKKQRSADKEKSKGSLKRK

outcome, inactive:
CN(C)C(=O)NC1(c2ccccc2)CCN(CC[C@@]2(c3ccc(F)c(F)c3)CN(C(=O)c3ccccc3)CCO2)CC1
CC(COCC(C)OC(=O)c1ccccc1)OC(=O)c1ccccc1 (stereo not given)
c1ccc2occc2c1
COc1ccc(C(=O)Nc2nc3ccccc3c(NCc3ccccc3)c2C#N)cc1
CCCCCCC(C=O)=Cc1ccccc1

Biological target: human Rho Associated Coiled-coil Containing Protein Kinase 1 (ROCK1), ROCK1 (gene 6093) (UniProt Q13464)
Sequence (Q13464 whole entry, looked up): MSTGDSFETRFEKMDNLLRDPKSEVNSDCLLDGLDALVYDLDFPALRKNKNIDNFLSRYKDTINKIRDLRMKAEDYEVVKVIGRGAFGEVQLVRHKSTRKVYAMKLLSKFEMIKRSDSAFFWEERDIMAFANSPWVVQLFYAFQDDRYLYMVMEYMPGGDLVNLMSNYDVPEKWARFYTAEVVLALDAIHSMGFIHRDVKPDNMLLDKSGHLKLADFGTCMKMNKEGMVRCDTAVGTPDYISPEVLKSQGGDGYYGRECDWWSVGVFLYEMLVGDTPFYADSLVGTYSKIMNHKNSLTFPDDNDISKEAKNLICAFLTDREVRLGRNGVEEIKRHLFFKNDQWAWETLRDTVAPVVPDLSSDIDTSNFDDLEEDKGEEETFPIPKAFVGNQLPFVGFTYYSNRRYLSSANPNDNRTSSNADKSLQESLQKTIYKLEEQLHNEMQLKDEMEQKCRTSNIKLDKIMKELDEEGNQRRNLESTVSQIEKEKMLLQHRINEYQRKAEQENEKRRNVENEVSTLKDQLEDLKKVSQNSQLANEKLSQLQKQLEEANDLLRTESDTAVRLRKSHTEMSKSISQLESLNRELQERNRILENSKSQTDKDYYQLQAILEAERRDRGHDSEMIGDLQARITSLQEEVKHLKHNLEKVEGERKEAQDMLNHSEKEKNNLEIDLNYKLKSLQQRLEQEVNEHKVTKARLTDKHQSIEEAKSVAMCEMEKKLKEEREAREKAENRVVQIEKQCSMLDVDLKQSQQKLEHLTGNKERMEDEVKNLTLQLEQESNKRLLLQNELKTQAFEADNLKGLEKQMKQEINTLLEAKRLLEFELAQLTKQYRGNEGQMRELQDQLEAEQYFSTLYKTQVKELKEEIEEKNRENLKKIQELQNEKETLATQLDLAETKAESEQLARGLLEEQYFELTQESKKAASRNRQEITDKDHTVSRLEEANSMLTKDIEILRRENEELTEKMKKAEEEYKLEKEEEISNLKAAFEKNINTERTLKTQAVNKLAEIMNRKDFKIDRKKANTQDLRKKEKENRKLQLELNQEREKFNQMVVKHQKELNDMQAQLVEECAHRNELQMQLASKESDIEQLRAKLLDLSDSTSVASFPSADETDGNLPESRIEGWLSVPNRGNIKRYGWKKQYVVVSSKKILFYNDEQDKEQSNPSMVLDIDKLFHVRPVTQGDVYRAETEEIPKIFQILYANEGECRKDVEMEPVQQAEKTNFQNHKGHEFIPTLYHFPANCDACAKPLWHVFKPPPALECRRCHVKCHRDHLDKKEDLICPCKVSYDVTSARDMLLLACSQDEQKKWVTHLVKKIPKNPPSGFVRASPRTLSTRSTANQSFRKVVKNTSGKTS
Experiment: NVS_ENZ_hROCK1: NovaScreen (NVS) Enzymatic Assay for human Rho Associated Coiled-coil Containing Protein Kinase 1 (ROCK1) (AID 2283214)
Method in brief: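 Cell-free recombinant human ROCK1 activity assay; fluorescent substrate and product separated by electrophoretic mobility shift, read 1 h after dosing. Screened in duplicate at 25 uM; loss of signal versus DMSO baseline scored as inhibition.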

outcome, inactive:
CC(C)c1cccc(C(C)C)c1
O=C(Oc1ccccc1)c1cccc(C(=O)Oc2ccccc2)c1
O=C(N[C@@H](c1ccccc1)[C@@H]1CCCCN1)c1cccc(C(F)(F)F)c1Cl
CN(C)C(=O)NC1(c2ccccc2)CCN(CCC[C@]2(c3ccc(Cl)c(Cl)c3)CCCN(C(=O)c3ccccc3)C2)CC1
N[C@@H](Cc1c[nH]c2ccccc12)C(=O)O
